Test results: PubChem BioAssay AID743103 (Vanderbilt Specialized Chemistry Center, 2013)
Activity calls are given as the source filed them. How the calls were made is not given here.

These compounds were tested against Muscarinic acetylcholine receptor M3 (Homo sapiens) (UniProt P20309) (assay: off-target M3 muscarinic calcium response – cell-based, CHO-K1 hM3, Fluo-4 calcium flux, ACh EC20, counter-screen for M5 NAM project (AID 743103)). Details: series mostly up to 30 µM.
With `O=C(c1ccc(F)c(F)c1)N1CCN2C(=O)c3ccccc3C12c1ccccc1` (stereo not given) the outcome was “inactive”. `O=C(c1ccc(F)c(F)c1)N1CCN2C(=O)c3ccccc3[C@@]12c1ccc(Cl)cc1` was tested, and the outcome was “inactive”. In the case of `O=C(c1ccc(F)cc1)N1CCN2C(=O)c3ccccc3C12c1ccccc1` (stereo not given), the outcome is reported as “inactive”. In the case of `O=C(c1ccc(F)c(F)c1)N1CCN2C(=O)c3ccccc3C12c1ccc(Cl)cc1` (stereo not given), the outcome is reported as “inactive”. In the case of `O=C(c1cc(F)cc(F)c1)N1CCN2C(=O)c3ccccc3C12c1ccc(Cl)cc1` (stereo not given), the outcome is reported as “inactive”.
